The target of this experiment is Voltage-dependent N-type calcium channel subunit alpha-1B (Homo sapiens) (UniProt Q00975). The experiment is described as follows: disruptors of CaV2.2 binding to Mint1 – biochemical, HTRF (AID 2073). The note with it: HTRF protein-protein interaction, Mint1-CaV2.2, at 20 µM, stronger effect = higher value.
Setting [1] is: measured here: average of repeat tests.

Here are results for 92 molecules from PubChem BioAssay AID2073 (Sanford-Burnham Center for Chemical Genomics, 2009).

Values joined by “and” are separate entries in the source; they are usually repeats but may differ in a detail not shown here. Identical values can stand only once. The whole screen tested about 290,000 compounds, of which about 570 (0.2%) were called active. Another 1% or so got no clear call; they are omitted. Rule as the data show it: active = inhibition mostly above about 51% (no sharp cut-off); inconclusive = no clear call, values can overlap the other calls; inactive = mostly below about 53%. The entries come from a sample that favours actives as a whole.

For orientation: inhibition means the change of the read-out against control, counted positive when it falls.

Voltage-dependent N-type calcium channel subunit alpha-1B (Homo sapiens), sequence (Q00975 whole entry, looked up): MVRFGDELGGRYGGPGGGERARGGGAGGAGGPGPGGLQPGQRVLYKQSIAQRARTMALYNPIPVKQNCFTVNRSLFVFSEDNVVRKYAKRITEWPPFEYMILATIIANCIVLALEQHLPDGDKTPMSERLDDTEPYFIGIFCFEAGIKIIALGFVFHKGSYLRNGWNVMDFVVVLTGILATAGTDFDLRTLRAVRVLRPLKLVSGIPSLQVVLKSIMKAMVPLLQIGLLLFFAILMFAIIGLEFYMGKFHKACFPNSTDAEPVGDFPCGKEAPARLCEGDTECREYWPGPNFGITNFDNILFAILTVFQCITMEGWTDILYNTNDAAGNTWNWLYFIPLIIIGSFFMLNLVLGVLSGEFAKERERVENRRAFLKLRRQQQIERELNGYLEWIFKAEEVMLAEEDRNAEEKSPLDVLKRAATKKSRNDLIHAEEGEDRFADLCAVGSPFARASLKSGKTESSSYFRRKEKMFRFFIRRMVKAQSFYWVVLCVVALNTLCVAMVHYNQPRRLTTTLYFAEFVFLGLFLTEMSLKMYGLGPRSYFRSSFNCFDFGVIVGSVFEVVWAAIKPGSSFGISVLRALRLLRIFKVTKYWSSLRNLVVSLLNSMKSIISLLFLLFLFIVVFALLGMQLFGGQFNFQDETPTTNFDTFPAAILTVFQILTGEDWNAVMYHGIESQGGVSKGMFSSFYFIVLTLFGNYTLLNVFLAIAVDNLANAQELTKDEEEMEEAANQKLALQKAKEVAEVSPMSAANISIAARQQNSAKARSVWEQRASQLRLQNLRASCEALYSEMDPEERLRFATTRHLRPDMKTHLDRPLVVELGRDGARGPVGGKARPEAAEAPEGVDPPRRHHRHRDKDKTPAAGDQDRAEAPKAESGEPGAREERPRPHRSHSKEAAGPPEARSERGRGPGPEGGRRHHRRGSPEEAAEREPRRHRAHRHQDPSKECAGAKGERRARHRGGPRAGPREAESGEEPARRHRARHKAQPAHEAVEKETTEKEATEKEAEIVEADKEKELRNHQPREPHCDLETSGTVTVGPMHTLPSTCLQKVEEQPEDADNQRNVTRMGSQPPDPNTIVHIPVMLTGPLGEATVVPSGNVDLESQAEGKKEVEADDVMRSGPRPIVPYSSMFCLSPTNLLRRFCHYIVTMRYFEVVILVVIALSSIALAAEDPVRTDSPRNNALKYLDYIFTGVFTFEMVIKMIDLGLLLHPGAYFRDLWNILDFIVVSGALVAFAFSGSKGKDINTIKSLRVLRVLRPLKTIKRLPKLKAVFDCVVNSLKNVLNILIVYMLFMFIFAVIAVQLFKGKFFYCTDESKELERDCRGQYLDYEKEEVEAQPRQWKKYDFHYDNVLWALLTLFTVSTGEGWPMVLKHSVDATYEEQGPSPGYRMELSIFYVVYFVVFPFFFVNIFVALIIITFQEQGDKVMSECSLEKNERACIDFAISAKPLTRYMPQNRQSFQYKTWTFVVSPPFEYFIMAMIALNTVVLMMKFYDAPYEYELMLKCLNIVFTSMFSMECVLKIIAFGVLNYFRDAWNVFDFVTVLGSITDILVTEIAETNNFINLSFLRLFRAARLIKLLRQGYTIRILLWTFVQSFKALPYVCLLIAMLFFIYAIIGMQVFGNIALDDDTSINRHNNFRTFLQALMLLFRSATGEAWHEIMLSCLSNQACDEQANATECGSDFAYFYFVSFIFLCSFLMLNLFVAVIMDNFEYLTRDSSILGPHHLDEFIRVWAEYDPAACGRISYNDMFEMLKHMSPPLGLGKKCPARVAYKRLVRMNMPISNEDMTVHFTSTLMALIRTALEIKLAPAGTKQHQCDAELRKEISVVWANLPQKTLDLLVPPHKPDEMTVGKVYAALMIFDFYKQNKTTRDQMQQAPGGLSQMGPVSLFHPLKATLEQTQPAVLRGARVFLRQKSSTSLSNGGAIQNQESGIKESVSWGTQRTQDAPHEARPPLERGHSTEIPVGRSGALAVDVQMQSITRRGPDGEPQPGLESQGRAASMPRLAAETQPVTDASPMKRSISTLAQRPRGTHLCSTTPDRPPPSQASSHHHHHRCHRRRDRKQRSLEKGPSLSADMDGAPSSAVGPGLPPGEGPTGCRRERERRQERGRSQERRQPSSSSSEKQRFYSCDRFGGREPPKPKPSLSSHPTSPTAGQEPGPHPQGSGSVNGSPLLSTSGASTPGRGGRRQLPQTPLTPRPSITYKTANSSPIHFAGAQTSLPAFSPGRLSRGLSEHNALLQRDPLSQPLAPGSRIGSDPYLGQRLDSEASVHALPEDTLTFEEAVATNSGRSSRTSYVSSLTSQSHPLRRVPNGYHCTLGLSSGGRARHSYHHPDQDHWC

`CCCCc1ccc(-c2csc(/C(C#N)=C/c3ccco3)n2)cc1`: the inhibition was 49.9% (inactive).

Turning to `Cc1ccc(/C=C/c2nc3ccccc3[nH]2)o1`, the inhibition was 44.8% (inactive). In the case of `COc1cc2c(cc1NC(=O)C(C)N1CCN(S(=O)(=O)c3ccc(C)c(C)c3)CC1)oc1ccccc12` (configuration not stated), the inhibition was 12.7% (inactive).

Take `Cc1c(C(=O)/C=C/c2cccs2)oc2ccc(F)cc12`: the inhibition was -6.1% (inactive). Still for that read-out and setting: next, `Cc1ccn2c(Nc3ccccc3)c(-c3ccccn3)nc2c1`: 21.1% (inactive); `COCCCN1C(=O)C(=O)/C(=C(/O)c2ccc(S(=O)(=O)N3CCCCC3)cc2)C1c1ccc(O)cc1` (configuration not stated): 2% (inactive). The same measure, in the same setting: in the case of `COc1ccc(Cn2c3nc4ccccc4nc3c3c(=O)n(Cc4ccco4)c(C)nc32)cc1` it was 18.4% (inactive); in that of `CCOc1ccc(C(=O)NCC(=O)OCC(=O)c2ccc3c(c2)-c2ccccc2C3)cc1`, 18.8% (inactive); in that of `COc1ccc(S(=O)(=O)N2c3ccccc3OCC2C(C)(C)C)cc1` (configuration not stated), 50.4% (active).

Take `N#C/C(C(N)=O)=c1/ccc2c(c1)N1C3=C(CCCC3)CC3CCCCC31N=2` (configuration not stated): the inhibition was -26.9% (inactive). As to `CC(=O)Oc1cc(O)c2c(c1)OC(c1ccc(OC(C)=O)c(OC(C)=O)c1)C(OC(C)=O)C2=O` (configuration not stated), the inhibition was 8.9% (inactive). As to `Cc1cccc(OCC(=O)N/N=C/C=C/c2ccco2)c1`, the inhibition is 59.6% (inactive). Under setting [1], the inhibition came out at 16%. On to `CCOC(=O)c1cc2c(=O)n3ccccc3nc2n(Cc2ccco2)c1=NC(=O)c1ccccc1OC`, for which the inhibition was 10.2% (inactive).

In the case of `CC(=O)Nc1ccc(/C=N/Nc2ccc(C(=O)c3c(C)cc4ccccn34)cc2[N+](=O)[O-])cc1`, the inhibition is 50.4% (inactive). Moreover, the inhibition under setting [1] was found to be 29.6%.

On to `COC(=O)c1ccc(OCCOc2ccccc2C)cc1`, for which the inhibition was 26.5% (inactive). Same read-out and setting: in the case of `CCCN1C(=O)c2cccc3c(N4CCCCC4)ccc(c23)C1=O` it was 11.8% (inactive); in that of `CCOC(=O)c1sc2nc3c(SCCC#N)cc(C(=O)c4cc(F)ccc4O)cn3c(=O)c2c1C`, 43.6% (inactive); in that of `Cc1ccccc1OCC(=O)OC(C(=O)c1ccccc1)c1ccccc1` (configuration not stated), 12.2% (inactive). As for `O=[N+]([O-])c1ccc(N/N=C/c2sc(N3CCOCC3)nc2-c2ccccc2)c(S(=O)(=O)Nc2ccc(Cl)cc2)c1`, the inhibition was 67.1% (active). Turning to `CCc1ccc(NC(=O)Cn2nnc(C(=O)NCc3cccs3)c2N)cc1`, the inhibition was 26.5% (inactive). As for `COc1cc(C2Nc3cccc4cccc(c34)N2)ccc1OC(C)=O`, the inhibition is 74.4% (inactive). The inhibition under setting [1] stood at -13.1%. On the same counts, the results for `Cn1c(N)c(C(=O)COC(=O)c2cc(-c3ccco3)nc3ccccc23)c(=O)n(C)c1=O` are 50.3% (inactive) and 29.1%. `Cc1ccc(-n2nnnc2SCC(=O)Nc2sccc2C#N)cc1`: the inhibition was 0% (inactive).

For `Nc1ccc(-c2nc3ccc([N+](=O)[O-])cc3[nH]2)cc1`, the inhibition is 13.5% (inactive). On the same count and under the same terms, next, `COc1ccc(NC(=O)CCC(=O)N(Cc2ccc(OC)c(OC)c2)c2nccs2)cc1`: 6% (inactive); `Cc1cc(N2CCC(C(=O)NC3CCCCC3)CC2)nc(-c2ccccc2)n1`: -4% (inactive). The same measure, in the same setting: next, `O=C1NC(=O)/C(=C\c2ccc(N3CCOCC3)o2)N1`: 71.7% (active); `CCN1CCCC1CNC(=O)c1cc2c(C)nc3ccccc3c2o1` (configuration not stated): 5.2% (inactive); `O=C(COC(=O)c1cccs1)NCc1ccco1`: -0.7% (inactive). Same read-out and setting: in the case of `CCCCOc1ccc(-c2cc(C(F)(F)F)c(C#N)c(SCC(=O)O)n2)cc1` it was 60.7% (active).

`COc1ccc(CCN(C)C(=O)CN2C(=O)c3ccccc3S2(=O)=O)cc1OC`: the inhibition was -0.2% (inactive).

As to `O=S(=O)(NCC1CCCO1)c1ccc(Oc2ccccc2)cc1` (configuration not stated), the inhibition was 8.9% (inactive). `COc1cc(/C=N/NC(=O)c2ccncc2)ccc1OC(C)=O`: the inhibition is 11.8% (inactive). The same measure, in the same setting: in the case of `COc1cc(CNc2ccc3[nH]c(=O)[nH]c3c2)ccc1OCC(=O)NC(C)(C)C` it was 43.9% (inactive); in that of `COc1ccc(CNC(=O)COc2cc(=O)n(C)c3ccccc23)cc1`, 13.2% (inactive); in that of `Cc1cc(C)c2c(=O)n(CC(=O)Nc3ccc(Cl)cc3)sc2n1`, 23.2% (inactive). As to `COc1ccc(Br)cc1C1CC(=O)N2CN(C)CSC2=C1C#N` (configuration not stated), the inhibition was 87.7% (inactive). For the same molecule, the inhibition under setting [1] was 25.1%. In the case of `Cc1cc(NC(=O)OC2CCCCC2)ccc1[N+](=O)[O-]`, the inhibition is -7.7% (inactive).

Turning to `O=C(OCc1cc(=O)n2c(n1)sc1ccccc12)c1ccc(O)cc1`, the inhibition is 30.3% (inactive). On the same count and under the same terms, in the case of `Cc1ccc(OCC(=O)N/N=C/C=C/c2ccco2)cc1C` it was 55.3% (active).

In the case of `CCOC(=O)CNc1nc(Cl)nc(N2CCCCC2)n1`, the inhibition was 6.2% (inactive).

On to `CCCCCCC(=O)N(O)C1CC(=O)N(c2ccc(C)cc2)C1=O` (configuration not stated), for which the inhibition was 12.5% (inactive). On the same count and under the same terms, in the case of `OC[C@@H]1CCCN1Cc1cn(-c2ccccc2)nc1-c1ccc2c(c1)OCO2` it was 8.1% (inactive). Same read-out and setting: in the case of `O=C(CSc1nnc(-c2ccco2)n1-c1ccccc1)NCC1CCCO1` (configuration not stated) it was 9.9% (inactive); in that of `O=C(NNc1nc(-c2ccc(F)cc2)cs1)c1ccccc1`, 71.1% (active); in that of `Nc1ccc2nc(-c3cccc(-c4nc5ccc(N)cc5[nH]4)c3)[nH]c2c1`, 46.7% (inactive). On the same count and under the same terms, in the case of `O=C(O)Cn1c(O)c(C=Nc2ccccc2)sc1=S` it was -17.7% (inactive) and -1.2% (inactive).

Regarding `O=C(CSc1nnc(SCc2ccccc2)s1)N/N=C/C=C\c1ccco1`, the inhibition was 79.7% (inactive). Under setting [1], the inhibition is 18.4%.

On to `CCOC(=O)C1CCN(C(=O)CN(c2ccc3c(c2)OCCO3)S(C)(=O)=O)CC1`, for which the inhibition is -9.6% (inactive). Still for that read-out and setting: in the case of `CNC(=S)NNC(=O)c1c(C)nc2cc(C)ccn12` it was 0.7% (inactive); in that of `CCOC(=O)c1nc2sc3c(c2c(=O)[nH]1)CCCC3`, 29.6% (inactive) and 12.3% (inactive). Same read-out and setting: in the case of `O=C(Nc1cccc(S(=O)(=O)NC2=NCCC2)c1)c1cc(-c2ccco2)nc2ccccc12` it was 61.9% (active); in that of `CN1C(=O)CSC1=Nc1ccc(Br)cc1`, -4.4% (inactive); in that of `Cc1ccc(Nc2nc(-c3ccc(C)cc3)c(CC(=O)O)s2)cc1`, 14.4% (inactive). On the same count and under the same terms, in the case of `COC(=O)C1C(=O)NC(SC)=C(C#N)C1c1ccccc1` (configuration not stated) it was -20.5% (inactive). With `COc1ccc(-c2nnc(SCC(=O)NC(=O)NCc3ccco3)o2)cc1`, the inhibition is -1.1% (inactive). As to `O=C(c1csc2c1CCCC2)N1CCN(c2ccccc2)CC1`, the inhibition is -0.9% (inactive). Still for that read-out and setting: next, `COc1ccc2cc(C(c3nnnn3C(C)(C)C)N3CCc4ccccc4C3)c(=O)[nH]c2c1` (configuration not stated): 33% (inactive). As to `O=S(=O)(/N=C(/Nc1ccccc1)c1ccccc1O)c1ccccc1`, the inhibition was -7.3% (inactive). On the same count and under the same terms, next, `Cc1ccc(S(=O)(=O)N2CCN(C(=O)c3ccc(Cl)nc3)CC2)cc1`: 3% (inactive); `O=C(CN1CCCCCC1=O)N1CCN(S(=O)(=O)c2cccs2)CC1`: 14.5% (inactive); `COC(=O)CCC(NC(=O)c1cc(-c2ccc3c(c2)OCCO3)oc1C)C(=O)OC` (configuration not stated): 61.5% (active). For `N#CC1=C2SCN(Cc3ccccc3)CN2C(=O)CC1c1ccccc1F` (configuration not stated), the inhibition was 85.9% (inactive). For the same molecule, the inhibition under setting [1] worked out at 29.1%. Consider `O=C(O)c1ccc(-c2ccc(/C=c3/sc4nc5ccccc5n4c3=O)o2)cc1Cl`, for which the inhibition is 28.8% (inactive). On the same count and under the same terms, in the case of `Cc1ncc(CO)c(/C=N/NC(=S)Nc2cccc(Cl)c2)c1O` it was 53.7% (active). Same read-out and setting: next, `COCCNC(=O)C(c1ccc(OC)cc1)N(CCOC)C(=O)CCC(=O)Nc1nccs1` (configuration not stated): -3.6% (inactive); `O=C(CC1C(=O)NCCN1Cc1cccc(F)c1)NCCCOc1cccnc1` (configuration not stated): 0.9% (inactive); `C/C(CC(=O)Nc1ccc2c(c1)OCCO2)=N\NC(=O)COc1ccccc1`: 1.2% (inactive). Still for that read-out and setting: next, `COc1cc(CNCCO)cc(Br)c1OCc1cccs1`: -3.4% (inactive); `Cc1cccc2sc(NC(=O)c3cccc(S(=O)(=O)N4CCc5ccccc54)c3)nc12`: 68.3% (active).

Regarding `CC(=O)Sc1nc(-c2ccccc2)[nH]c1S(=O)(=O)c1ccc(C)cc1`, the inhibition was 82.4% (active).

Consider `O=C(/C=C/c1cccs1)Nc1nc(-c2ccccc2)cs1`, for which the inhibition is 10% (inactive). On the same count and under the same terms, next, `COc1ccc(-c2ccc(C(=O)O)o2)c([N+](=O)[O-])c1`: 59.6% (active). Regarding `Cc1ccc(S(=O)(=O)N2CCN(CCNC(=O)C(=O)NCc3ccccc3)CC2)cc1`, the inhibition is -2.1% (inactive). For the molecule `O=C(NNc1nc(-c2ccccc2)cs1)c1ccc(F)cc1`, the inhibition was 60% (inactive). Also, the inhibition under setting [1] stood at -6.1%. The corresponding values for `Cc1c(Cl)cccc1NS(=O)(=O)c1ccc2c(c1)C1C=CCC1C(c1ccc(C(=O)O)cc1)N2` (configuration not stated) are 61% (inactive) and 29.1%. In the case of `CCCCCCn1c(=O)[nH]c2nc3cc(N)c(C)cc3nc2c1=O`, the inhibition is 4.4% (inactive). As for `CC(=O)c1ccc(NC(=O)c2cc3nc4c(c(C(F)(F)F)n3n2)CCCC4)cc1`, the inhibition was 33.2% (inactive). The same measure, in the same setting: in the case of `O=S(=O)(c1ccc(F)c(F)c1)N1CCCc2ccccc21` it was -1.2% (inactive).

As for `O=C(Nc1ccccc1)c1ccc2nc(-c3ccco3)c(-c3ccco3)nc2c1`, the inhibition is 57.1% (inactive). Further, the inhibition under setting [1] turned out to be -4.3%. Consider `O=C(COc1ccccc1Cl)Nc1ccc(CN2CCOCC2)cc1`, for which the inhibition was -4.3% (inactive). Still for that read-out and setting: next, `CCOC(=O)c1cnn(-c2cc(C)cc(C)c2)c1N`: 3.5% (inactive). `NNC(=O)c1oc2nc(-c3ccco3)cc(-c3ccco3)c2c1N`: the inhibition was 59.1% (active). With `Clc1ss/c(=N\c2ccccn2)c1Cl`, the inhibition is 6.4% (inactive). Still for that read-out and setting: in the case of `Oc1c(Br)cc(C=Nc2ccc3nc(-c4ccccc4)[nH]c3c2)c(O)c1Br` it was 83.1% (active). Regarding `COc1ccc(OC)c(Nc2nc(=O)c3cccnc3s2)c1`, the inhibition is 81.8% (active). As for `CC(C)(C)c1ccc(OCc2ccc(C(=O)N/N=C/c3ccc(O)c(O)c3)cc2)cc1`, the inhibition is 57.4% (active).

Turning to `CC(=O)Nc1nc2c(s1)CCc1ccccc1-2`, the inhibition was -3.5% (inactive). Same read-out and setting: next, `O=S(=O)(Nc1cc(Sc2cccc3cccnc23)c(O)c2ccccc12)c1ccccc1`: 69.2% (active); `CNC(=S)Nc1ccc(Nc2ccccc2)cc1`: -5.3% (inactive); `CNC(=O)COC(=O)c1cc(-c2ccco2)nc2ccccc12`: 66.4% (active). On the same count and under the same terms, next, `COc1nc2ccccc2nc1OC`: -4.1% (inactive).
